PKM2 act = activators of human pyruvate kinase M2; 0.34% of 260,000 active; AID 1631; Potency, µM (titrated, usually from 57.5 µM), for the others: at the top dose activation, usual class: activators; purified PKM2, Kinase-Glo ATP luminescence, activation; response scale: 0% is enzyme alone, no compound; note: potency is the fitted concentration of half-maximal effect; nearly all actives have a fitted effect of over 55% in size
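ATP formation by purified human PK-M2, quantified via coupled luciferase luminescence after 1 h at room temperature with 0.1 mM ADP and 0.5 mM PEP final.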
GLS inhibitor = glutaminase GLS (human) inhibition; O94925; 0.21% of 410,000 active; Potency, µM (top dose mostly 45.5 µM), for the others: at the top dose activity change, negative = inhibition, usual class: inhibitors; GLS enzymatic activity, qHTS titration; AID 624170; note: potency is the fitted concentration of half-maximal effect
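Read-out is an Amplex red fluorescence increase coupled through glutamate oxidase and HRP, measured before and after 30 min room-temperature incubation. hKGA is in 45 mM KH2PO4 (pH 8.2) with 0.02% Tween-20; glutamine added as 1mM solution.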
TrxR1 substrate = substrates of rat thioredoxin reductase 1; O89049; 0.01% of 390,000 active; AID 588456; purified TrxR1 substrate turnover, NADPH consumption readout; Potency, µM (doses to about 114 µM), for inactives: at the top dose activity change, negative = substrate turnover; note: potency is the fitted concentration of half-maximal effect; nearly all actives have a fitted effect of over 50% in size
Target sequence (O89049 whole entry, looked up): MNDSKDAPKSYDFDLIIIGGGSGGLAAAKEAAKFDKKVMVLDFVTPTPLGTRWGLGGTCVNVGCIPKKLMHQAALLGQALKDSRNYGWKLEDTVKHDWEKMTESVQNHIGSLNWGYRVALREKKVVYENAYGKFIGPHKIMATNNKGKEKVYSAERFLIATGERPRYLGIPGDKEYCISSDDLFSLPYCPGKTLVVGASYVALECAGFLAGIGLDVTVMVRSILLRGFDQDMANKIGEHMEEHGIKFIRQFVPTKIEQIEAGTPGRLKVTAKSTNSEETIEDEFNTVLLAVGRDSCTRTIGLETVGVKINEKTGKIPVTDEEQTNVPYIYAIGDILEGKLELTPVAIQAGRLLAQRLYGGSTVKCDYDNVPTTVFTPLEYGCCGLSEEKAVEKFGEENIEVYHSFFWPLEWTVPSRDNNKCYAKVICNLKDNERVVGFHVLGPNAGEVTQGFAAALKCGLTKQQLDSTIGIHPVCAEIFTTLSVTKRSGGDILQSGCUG
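Rat TrxR1, dispensed at 90 nM, was prereduced with 400 uM NADPH (final) for 5 min at ~22 deg C, then incubated with compound 15 min before 400 uM selenite. A first-read NADPH fluorescence drop versus no-compound background flagged substrates.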
TrxR1 inh = blocks rat thioredoxin reductase 1. O89049. recombinant rTrxR1, NADPH fluorescence consumption, selenite substrate. Potency, µM (highest dose often 114 µM), for inactives: at the top dose activity change, negative = inhibition, usual class: inhibitors. 1% of 390,000 active; note: potency is the fitted concentration of half-maximal effect; nearly all actives have a fitted effect of over 65% in size
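Rat TrxR1 (90 nM in the dispensed reagent) was pre-reduced with 400 uM NADPH for 5 min at room temperature, then incubated with compound for 15 min. After 400 uM selenite was added, NADPH fluorescence (Ex 340/Em 450 nm) was followed for 8 min.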
mIDH1 inhibitor = inhibitors of human mutant IDH1 R132H. IDH1-R132H enzyme, NADPH consumption, diaphorase/resazurin fluorescence. 0.093% of 390,000 active. Potency, µM (series often up to 76.6 µM), for the others: at the top dose activity change, negative = inhibition, most hits filed as inhibitors. O75874. AID 602179; note: potency is the fitted concentration of half-maximal effect; nearly all actives have a fitted effect of over 65% in size
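IDH1-R132H (0.5 ug/mL) preincubated 30 min with compound, then NADPH (0.016 mM) and alpha-KG (2 mM) added; 80 min at RT, pH 7.5. Remaining NADPH coupled via diaphorase/resazurin to fluorescence (540/590 nm); concentration-response curves normalized to no-enzyme control.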
LDHA inh = blocks human lactate dehydrogenase A; P00338; 0.15% of 480,000 active; activity change, % (values are at about 110 or 230 µM); AID 1347041; purified LDHA, NADH/diaphorase-resazurin fluorescence; active compounds read low; in the data active = activity change below about -30%; inconclusive = mostly about -25% to -30%;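 note: plate controls were DMSO wells for no effect and wells without enzyme for full effect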
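LDH5 2 nM; NADH 0.06 mM, pyruvate 0.2 mM; 200 mM Tris pH 7.4, EDTA, Tween-20; 5 min RT. Detection: diaphorase 0.133 mg/mL + resazurin 37 µM, fluorescence ex540/em590 at 0 and 20 min; normalized to enzyme-free and DMSO wells.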
* marks the source's active call; other numbers are inactive results; ! = not confirmed by another sample; [ ] = another dose, or the depositor's remark. The list is not random: actives were taken first. Their share in the collection is about 1.4%. Unless noted, calls come from the whole dose curve; as a rule, active = well fitted curve in the direction sought with a large enough effect; inconclusive = small, poorly fitted or top-dose-only effect, or another doubt; inactive = no such curve, though single readings can be large; an effect the other way counts as inactive or inconclusive. Unless noted, % is set by controls: 0 for no effect and ±100 for the full control effect.

For Cn1cccc1/C=C1/C(=O)NC(=S)N(Cc2ccc(F)cc2)C1=O the results were PKM2 act -32%, GLS inhibitor -21%, TrxR1 substrate -2%, TrxR1 inh 45µM*, mIDH1 inhibitor 2% and LDHA inh -2.
For CCOC(=O)CNC(=O)N1Cc2ccccc2-n2nncc2C1 the results were GLS inhibitor -1%, mIDH1 inhibitor -6% and LDHA inh -33*.
Screening Cc1oc(-c2ccccc2F)nc1CS(=O)CC(=O)N1CCC2(CC1)OCCO2 (stereo not drawn) returned PKM2 act -2%, TrxR1 substrate 8%, TrxR1 inh inconclusive, mIDH1 inhibitor -3% and LDHA inh 0.
Screening CC(=O)N1N=C(c2c(O)n(C)c(=O)n(C)c2=O)CC1c1ccccc1 (stereo not drawn) returned PKM2 act -4%, GLS inhibitor 2%, TrxR1 substrate -5%[57.1 µM], TrxR1 inh -22%[57.1 µM], mIDH1 inhibitor -7% and LDHA inh 7.
Screening N[n+]1cn[nH]c1 returned LDHA inh 5.
Screening O=C1CSC(c2ccc(Cl)cc2)c2cn[nH]c2N1 (stereo not drawn) returned LDHA inh -8.
For Cc1[nH]nc2c1C(c1ccc(-c3ccc(F)cc3)o1)SCC(=O)N2 (stereo not drawn) the results were LDHA inh 22.
`COc1ccc(CN2CCN(C(=O)COc3ccc4ccccc4c3)CC2)cc1` gave LDHA inh -2.
For CCN1C(=O)C(=Cc2cc(C)n(C3CC3)c2C)C(=O)N(CC)C1=S the results were PKM2 act -3%, GLS inhibitor -12%, TrxR1 substrate -6%, TrxR1 inh inconclusive, mIDH1 inhibitor 4% and LDHA inh -1.
Screening CCOC(=O)C1=C(C)c2ccccc2OC1(C(=O)OCC)c1ccccc1 (stereo not drawn) returned GLS inhibitor 0%, TrxR1 substrate -12%, TrxR1 inh 45µM*, mIDH1 inhibitor 9% and LDHA inh -1.
`O=[N+]([O-])/C=C/c1c[nH]c2ccccc12` gave LDHA inh 8.
Screening N#CCC1CN2CCC1C(c1ccccc1)C2 (stereo not drawn) returned LDHA inh 2.
Screening COC1C(O)CC(OC2C(O)CC(OC3C(O)CC(OC4CCC5(C)C(CCC6[C@@H]5CC(O)C5(C)C(C7=CC(=O)OC7)CCC65O)C4)OC3C)OC2C)OC1C (stereo partly drawn) returned LDHA inh -3.
CCOC(=O)COc1ccc(/C=C2\C(=O)NC(=S)N(c3ccc(OC)cc3)C2=O)cc1OC was read as GLS inhibitor -14%, TrxR1 substrate -1%, TrxR1 inh 3.2µM*, mIDH1 inhibitor -10% and LDHA inh -3.
`Cc1cccc(N2C(=O)NC(=O)/C(=C\c3ccc4c(c3)CCCN4Cc3ccccc3)C2=O)c1` gave PKM2 act 10%, GLS inhibitor -13%, TrxR1 substrate 11%[57.1 µM], TrxR1 inh inconclusive, mIDH1 inhibitor 52µM* and LDHA inh -4.
Screening CN(CCOc1ccc(C=C2C(=O)NC(=O)NC2=O)cc1)c1ccccn1 returned PKM2 act inconclusive, GLS inhibitor 0%, TrxR1 substrate 13%, TrxR1 inh inconclusive, mIDH1 inhibitor 8% and LDHA inh -32*.
Screening CC(N)Cc1ccc(N(C)C)cc1 (stereo not drawn) returned LDHA inh -7.
For CC1=C(O)C(=O)C=C2C1=CC=C1C2(C)CCC2(C)C3CC(C)(C(=O)O)CCC3(C)CCC12C (stereo not drawn) the results were GLS inhibitor inconclusive, TrxR1 substrate -14%, TrxR1 inh 20µM*, mIDH1 inhibitor -27% and LDHA inh 32.
CCOC(=O)C1=CC(=C2C(=O)N(CC)C(=S)N(CC)C2=O)c2ccccc2O1 was read as PKM2 act 2%, GLS inhibitor -6%, TrxR1 substrate -10%, TrxR1 inh 40µM*, mIDH1 inhibitor -3% and LDHA inh 5.
Cc1cc(C[N+](C)(C)C)oc1C was read as LDHA inh 12.
For Cc1ccc(CN(CCc2ccccc2)Cc2ccccc2)o1 the results were LDHA inh 3.
For COc1ccc(N2C(=O)NC(=O)/C(=C/c3ccc4c(c3)Cc3ccccc3-4)C2=O)cc1 the results were PKM2 act 0%.
Screening c1coc(CN2Cc3ccccc3-n3nncc3C2)c1 returned GLS inhibitor 0%, mIDH1 inhibitor -2% and LDHA inh -32*.
For Cc1ccc(-c2nc3c(=O)n(C)c(=O)nc-3n(C)n2)cc1 the results were TrxR1 substrate 13µM*, TrxR1 inh 11µM* and LDHA inh 23.
CC(=O)N1N=C(c2cccnc2)CC1c1ccccc1O (stereo not drawn) was read as PKM2 act 5µM*, GLS inhibitor -2%, TrxR1 substrate 5%, TrxR1 inh 19%[57.1 µM], mIDH1 inhibitor 14% and LDHA inh -10.
[O]=[Sb]([OH])([OH])[c]1ccccc1 was read as TrxR1 substrate -1%, TrxR1 inh 6.3µM* and LDHA inh -38*.
O=C1NC(=S)NC(=O)C1=Cc1ccc(Br)s1 was read as PKM2 act 4%[11.5 µM], GLS inhibitor -7%, TrxR1 substrate 2%, TrxR1 inh 4.5µM*, mIDH1 inhibitor -10% and LDHA inh -38*.
`Cc1ccc(N2C(=O)NC(=O)/C(=C/c3ccoc3)C2=O)cc1` gave PKM2 act 27%, GLS inhibitor 9%, TrxR1 substrate -6%[57.1 µM], TrxR1 inh -5%[57.1 µM], mIDH1 inhibitor 5% and LDHA inh 4.
CCN1C(=O)C(=Cc2ccc(C)s2)C(=O)N(CC)C1=S was read as PKM2 act 2%, GLS inhibitor -8%, TrxR1 substrate -4%, TrxR1 inh 14µM*, mIDH1 inhibitor -4% and LDHA inh -8.
For Clc1ccc(-c2ccc(CNC3CN4CCC3CC4)o2)c(Cl)c1 (stereo not drawn) the results were LDHA inh 2.
Screening CSc1ncc(/C=C2/C(=O)NC(=O)N(c3ccc(C)cc3)C2=O)cn1 returned PKM2 act 1%, GLS inhibitor 6%, TrxR1 substrate 1%, TrxR1 inh 7.9µM*, mIDH1 inhibitor 15% and LDHA inh -7.
For CN(C)c1ccc(-[n+]2ccc(-c3cc[n+](-c4ccc(N(C)C)cc4)cc3)cc2)cc1 the results were LDHA inh 46.
